Bioassay records (PubChem BioAssay)
Shown is part of a subset that was picked to be rich in hits.
HIV RNase H inh-1 – inhibitors of HIV-1 reverse transcriptase RNase H; RT-RNase H RNA/DNA duplex cleavage, fluorescence; inhibition, % at 10 µM; 65,000 compounds, 1.9% hits; AID 565; in the data active means inhibition above about 50%
HIV RNase H inh-2 – confirmation of HIV-1 reverse transcriptase RNase H inhibitors | 1,000 compounds, 39% hits | shares compounds with HIV RNase H inh-1 | Recombinant RT RNase H, fluorescent RNA/DNA duplex cleavage | inhibition, % at 10 µM; in the data active means inhibition above about 48%
* marks the source's active call; other numbers are inactive results; ? = inconclusive.

SMILES | HIV RNase H inh-1 | others
COCCCNC(=O)CN(c1ccc(OC)cc1)S(=O)(=O)c1ccc(NC(C)=O)cc1 | 1
CN(CC(=O)NCc1ccc2c(c1)OCO2)S(=O)(=O)c1ccc(Br)s1 | -15
COc1cccc(/C=N/n2c(SC)nnc2-c2ccccc2)c1O | -3
O=C(CSc1nnc(-c2ccc(F)cc2)o1)c1ccc2c(c1)OCCO2 | 59* | HIV RNase H inh-2=?
Cc1ccsc1/C=c1\sc2ncnn2c1=O | 2
N#CC1=C(N)SC(N)=C(C#N)C1C1CC=CCC1 (stereo unspecified) | 2
Cc1cc(C(=O)CSc2nnc(-c3ccc(OC(F)F)cc3)o2)c(C)n1Cc1cccs1 | 79* | HIV RNase H inh-2=67*
CCCOc1ccc(N2C(=O)CC(N(O)c3ccccc3)C2=O)cc1 (stereo unspecified) | -11
N#Cc1ccc(-c2cccnc2)nc1SCC(=O)Nc1sc2c(c1C#N)CCC2 | 90* | HIV RNase H inh-2=42
CCn1cc(C2=NOC(C(=O)Nc3cc(C)nn3-c3ccccc3)C2)c(C)n1 (stereo unspecified) | -2
CCOC(=O)CCc1c(C)nc(SCCCn2c(=O)[nH]c3ccccc32)c(C#N)c1C | 86* | HIV RNase H inh-2=20
COc1ccc(CCNC(=O)c2ccc3c(=O)n(Cc4ccco4)c(=S)[nH]c3c2)cc1OC | -25
O=C(CSc1nnnn1-c1ccc2c(c1)OCCO2)N1CCc2ccccc21 | 1
Cc1ccc(C2C(C#N)=C(N)SC(N)=C2C#N)o1 | 80* | HIV RNase H inh-2=?
Cc1nn(C(=O)c2ccco2)c(C)c1CN1C(=O)c2ccccc2C1=O | -19
CCOC(=O)c1c(N)sc(C(=O)N2CCCCCC2)c1C | 1
O=C(Nc1nc2c(s1)CCCC2)C1COc2ccccc2O1 (stereo unspecified) | -11
O=C(O)c1cccc(N2CCCC2=O)c1 | -13
CCOc1ccccc1N1CCN(c2nc(N)c(C#N)c(CC#N)c2C#N)CC1 | 2
COc1ccc(N2CCN(Cc3cc(=O)oc4cc(C)c(Cl)cc34)CC2)cc1 | 33
C=C(C)Cn1c(CCCNC(=O)C(C)(C)C)nc2ccccc21 | 5
O=C1CC(SCCO)C(=O)N1c1ccc(Oc2ccccc2)cc1 (stereo unspecified) | 10
O=C(CCCc1ccccc1)N1CCc2ccccc21 | -39
COc1cc(C2C3C(=O)N(Cc4ccccc4)C(=O)C3ON2c2ccccc2)cc(OC)c1O (stereo unspecified) | 11
CCC1CCCCN1S(=O)(=O)c1ccc2c(c1)CCN2C(=O)C1CCC1 (stereo unspecified) | -7
SMILES | HIV RNase H inh-1 | others
COc1ccc(OCCOC(=O)c2cccc(-n3cnnn3)c2)cc1 | -21
CC(C)Oc1ccc(C(=O)N(Cc2ccco2)C2CCS(=O)(=O)C2)cc1 (stereo unspecified) | 1
COC(=O)c1oc2ccc(Cl)cc2c1NC(C)=O | -9
Cc1cc(C)n2c(SC/C(O)=C(\C#N)c3nc4ccccc4[nH]3)nnc2n1 | 83* | HIV RNase H inh-2=?
Cc1cc(C)nc(Nc2ccc(N3CCOCC3)cc2)n1 | 4
CCCCN(CCCC)S(=O)(=O)c1ccc(C(=O)Nc2nnc(COC)o2)cc1 | 21
O=C(c1ccc2nc(-c3ccco3)c(-c3ccco3)nc2c1)N1CCC2(CC1)OCCO2 | 75* | HIV RNase H inh-2=33
COc1ccc(C(=O)CSc2nn3c(=O)c(C(C)(C)C)nnc3s2)cc1 | -5
C=CCNc1nc(-c2c(C)nc3sccn23)cs1 | -11
O=C(O)CC(c1ccc(Cl)cc1)n1cccc1 (stereo unspecified) | -14
N#Cc1c(NC(=O)CN2CCN(S(=O)(=O)c3ccc4c(c3)OCCO4)CC2)sc2c1CCC2 | 70* | HIV RNase H inh-2=78*
N#Cc1c(N)nc2c(c1-c1ccccc1)CCCC2 | -15
Cc1c(N2C(=O)CSC23C(=O)Nc2ccccc23)c(=O)n(-c2ccccc2)n1C (stereo unspecified) | -2
CCOC(=O)c1c(N)sc(=S)c2c1CCC2 | 48
COC(=O)Nc1sc2c(c1C(=O)NCc1ccco1)CCC2 | -15
CCOC(=O)N1CCN(C(=O)CCCn2nc(C)c3sc4ccccc4c3c2=O)CC1 | -19
O=C(OCC(=O)N1CCN(C(=O)c2ccco2)CC1)c1ccccc1OCc1ccc(Cl)cc1 | -11
Cc1cc(O)c(C(C)C)cc1NS(=O)(=O)c1ccccc1 | 17
COc1cccc(C2/C(=C(/O)c3ccncc3)C(=O)C(=O)N2CCCN2CCOCC2)c1OC (stereo unspecified) | -9
CCN1C(=O)/C(=C2/Sc3ccc(OC)cc3N2C)SC1=Nc1cccc(O)c1 | 51* | HIV RNase H inh-2=28
COC(=O)Nc1sc2c(c1C(=O)NCc1ccco1)CCCC2 | 11
COc1ccccc1OCc1nnc(SCC(=O)NCc2ccco2)n1Cc1ccco1 | 66* | HIV RNase H inh-2=20
CCOc1ccc(OCC)c(NC(=O)CCn2cccc2)c1 | -3
CC(C(N)=O)N1C(=O)C2C3C=CC(C3)C2C1=O (stereo unspecified) | -4
O=C(CSc1nc2ccccc2c2nc3ccccc3n12)NCc1ccco1 | 84* | HIV RNase H inh-2=64*
SMILES | HIV RNase H inh-1 | others
CC(C)C(NS(=O)(=O)c1cccs1)C(=O)N1CCc2ccccc2C1 (stereo unspecified) | -11
CC1=C(C(=O)OC2CCCC2)C(c2ccc(C)o2)C2=C(CC(c3cccs3)CC2=O)N1 (stereo unspecified) | 2
COc1ccc(-c2ccc(SCC(=O)N3CCOCC3)nn2)cc1OC | 0
CCOC(=O)C1=C(C)OC(N)=C(C#N)C1c1ccoc1 (stereo unspecified) | -89
COc1cc(C)nc(SCC(N)=O)n1 | 62* | HIV RNase H inh-2=42
O=C(Nc1ccccc1)N1CCCC(c2nc(-c3cccs3)no2)C1 (stereo unspecified) | 8
COc1ccc(OC)c(-n2nnnc2SCC(=O)NCCc2ccccc2)c1 | -26
C/C=C(\CS(=O)(=O)c1ccccc1)S(=O)(=O)c1ccccc1 | -5
CCCCN1CCc2c([nH]c3c(C)cccc23)C1=O | 1
CC(C)(C)n1nnnc1C(c1cccnc1)N1CCN(C(=O)c2ccco2)CC1 (stereo unspecified) | 3
CCOC(=O)CSC1=C(C#N)C(c2ccccc2)C(C(C)=O)=C(C)N1 (stereo unspecified) | 3
CCSc1nnc(NC(=O)CSc2nc3c(c(=O)n2CCOC)SC(C)C3)s1 (stereo unspecified) | -5
COc1ccc(-c2cc(C(=O)Nc3cnn(Cc4ccccc4C)c3)no2)cc1OC | 87* | HIV RNase H inh-2=17
N#Cc1c(/N=C/c2ccco2)oc(-c2ccccc2)c1-c1ccccc1 | 12
CCCc1[nH]nc2c1C(c1ccc(OCCN3CCOCC3)c(OC)c1)C(C#N)=C(N)O2 (stereo unspecified) | 2
Cc1ccc(CN2C(=O)/C(=C3\SC(N4CCOCC4)=NC3=O)c3cc(Br)ccc32)cc1 | 23
O=C(CN1C(=O)C2CC=CCC2C1=O)Nc1ccc(S(=O)(=O)NC2=NCCCCC2)cc1 (stereo unspecified) | -8
CCOC(=O)c1c(C)oc2c1c(C=NCc1ccccn1)c(O)c1ccccc12 | -43
CCOC(=O)CSc1nc2cc(C(=O)NCc3ccco3)ccc2c(=O)n1C1CCCCC1 | 73* | HIV RNase H inh-2=57*
COc1cc(-c2nnc(SCC(=O)c3ccc(C)cc3)o2)cc(OC)c1OC | -7
CCc1ccccc1NC1=NCC(=O)N1Cc1ccccc1 | -30
CCOC(=O)c1[nH]c2ccccc2c1N=CN(CC)CC | -2
Cc1onc(-c2ccccc2)c1C(=O)Nc1nnc(N(C)Cc2ccccc2)s1 | -2
O=C(NCc1ccc(F)cc1)C1CCC(=O)N1C1CCCCC1 (stereo unspecified) | -11
CCCc1c(CC)c(=N)c2ccccc2n1C | -2
COc1ccc(-c2nsc(SCC(=O)Nc3cc(C)on3)n2)cc1 | 84* | HIV RNase H inh-2=61*
